Source: PubChem BioAssay (NCI)
The panel holds about 83,000 compounds, 20% with a hit somewhere; the sample as a whole holds those more often.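 The test compound was applied at a single concentration to cells in 96-well plates for 48 hours, and percent growth was recorded.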 Values without a mark were called inactive. Calls of active or inactive are those of the source. The calls were made as follows: active = growth percent below 10; inactive = the rest.

Assays:
Experiment in all cases: NCI-60 one-dose screen, 48 h (100 = growth as untreated, 0 = no growth, -100 = all killed)
Conditions in all cases: 10 µM unless noted
RPMI-8226 leukemia = system: RPMI-8226 leukemia
OVCAR-8 ovarian = system: OVCAR-8 ovarian
OVCAR-5 ovarian = system: OVCAR-5 ovarian
OVCAR-4 ovarian = system: OVCAR-4 ovarian
IGROV1 ovarian = system: IGROV1 ovarian
OVCAR-3 ovarian = system: OVCAR-3 ovarian
HS 578T breast = system: HS 578T breast
NCI/ADR-RES ovarian = system: NCI/ADR-RES ovarian
T-47D breast = system: T-47D breast

Row | Compound | growth (RPMI-8226 leukemia) | growth (OVCAR-8 ovarian) | growth (OVCAR-5 ovarian) | growth (OVCAR-4 ovarian) | growth (IGROV1 ovarian) | growth (OVCAR-3 ovarian) | growth (HS 578T breast) | growth (NCI/ADR-RES ovarian) | growth (T-47D breast)
1 | COc1cc(CNC(=O)Cc2ccccc2)ccc1OCc1cn(-c2ccc(F)cc2)nn1 | 89.8% | 95.5% | 108% | 78.2% | 106% | 107% | 99.1% | 94.7% | 94.7%
2 | CS(=O)(=O)Nc1ccc(C(=O)NC(C(=O)NO)c2ccc(-c3cccc(F)c3)cc2)cc1 (stereo not given) | 82.8% | 97.3% | 31.6% | 70.9% | 39.6% | 64.7% | 73% | 66.6% | 82.4%
3 | COC(=O)c1c2c(c(C)[n+]([O-])c1C)C(=O)C(NCc1ccc(F)c(F)c1)=CC2=O | 29.9% | 4.63% (active) | 41.4% | -93.4% (active) | 0.321% (active) | -19% (active) | 80.2% | -6.62% (active) | 10.9%
4 | O=C(c1ccccc1)N(CCc1ccc(Cl)cc1)C(=S)N(C(=O)c1ccccc1)c1ccccc1 | -27% (active) | 106% | 106% | 96.6% | 116% | 104% | 108% | 109% | 61.7%
5 | O=c1c2cccc(F)c2sc2c(N3CCNCC3)nc3ccccc3c12 | 1.83% (active) | 32.7% | 61.9% | 46.9% | 28.3% | 30.9% | 34.8% | 42.6% | 36.3%
6 | Clc1ccc(Oc2ccc(Nc3ncnc4onc(-c5ccccc5)c34)cc2)c(Cl)c1 | 90.8% | 97.7% | 101% | 81.5% | 94.5% | 109% | 99.5% | 96.8% | 83.5%
7 | Cc1cc(Nc2ccc(OCc3ccccc3)cc2)nc2cc(O)ccc12 | 6.65% (active) | 57.1% | 84.3% | 44.5% | 60.5% | 41.3% | 106% | 75.7% | 69.8%
8 | CCN1C(=O)N(c2ccccc2)C2Nn3c(s/c(=C4\C(=O)N(C(C)C)c5ccccc54)c3=O)=NC21 (stereo not given) | 97.7% | 103% | 102% | 105% | 99.6% | 117% | 99.7% | 109% | 102%
9 | CCCCC1CCc2cccc3c(SCC(=O)N(C)c4ccc(Cl)cc4)cc[n+]1c23 (stereo not given) | 110% | 113% | 116% | 107% | 121% | 108% | 116% | 110% | 104%
10 | CCCCCCCCCCCCCCn1cc(C2=C(c3coc4ccc(OC)cc34)C(=O)NC2=O)c2ccccc21 | 122% | 91.8% | 93.8% | 102% | 81.6% | 102% | 98.5% | 98.9% | 96.2%
11 | O=C(Nc1ccc(Br)cc1F)c1cc(Cl)ccc1O | -24.5% (active) | 9.87% (active) | -9.6% (active) | 10.2% | 14.1% | 2.24% (active) | 7.7% (active) | 5.2% (active) | -12.9% (active)
12 | CCCCN1CCN(c2ccc3nc(-c4ccc5nc(-c6ccc(C(F)(F)F)cc6)[nH]c5c4)[nH]c3c2)CC1 | -35.3% (active) | -40.5% (active) | -89.2% (active) | -84.2% (active) | -82.3% (active) | -96.7% (active) | -64.3% (active) | 54.8% | -37.3% (active)
13 | COc1ccc(Br)c(/C=C2\SC(=Nc3ccc(O)cc3)NC2=O)c1 | 51.7% | 98% | 104% | 83% | 94.3% | 102% | 86.5% | 106% | 68.5%
14 | CCOc1ccccc1CN1CCc2nc3cc(C(C)(C)C)[nH]n3c(=O)c2C1 | 101% | 103% | 97.9% | 101% | 99.5% | 106% | 100% | 91.8% | 98.6%
15 | COC(=O)[C@H](NC(=O)C1(C)CCC[C@]2(C)[C@H]3C[C@H]4C(C(C)C)=C[C@]3(CC[C@@H]12)[C@@H]1C(=O)CCC(=O)[C@@H]14)C(C)C (stereo not given in full) | 103% | 101% | 98.7% | 94.5% | 91.9% | 109% | 92.9% | 96.1% | 94.2%
16 | Cc1cccc2c(=O)c3c(sc12)c(NCCCNCCO)nc1ccccc13 | -26.5% (active) | 45.4% | 74.4% | 54.3% | 15.1% | 64.5% | 45.4% | 60.5% | 62.7%
17 | CCCCN1CCN(c2ccc3nc(-c4ccc5nc(-c6ccc(OCC)cc6)[nH]c5c4)[nH]c3c2)CC1 | -25.3% (active) | 70.1% | 135% | 55.2% | 71.9% | -18% (active) | 74.4% | 87.8% | 59.7%
18 | O=c1c(-c2nc3ccccc3[nH]2)cc2ccccc2n1Cc1cn(Cc2ccccc2Cl)nn1 | 12.4% | 50.4% | 78.2% | -22% (active) | 27.9% | 19.8% | 19.2% | 40.6% | 66.4%
19 | COc1cc(/C=C2\Oc3cc(OCCCN4CCCC4)ccc3C2=O)cc(OC)c1 | 49.4% | 56.4% | 89.4% | 75.2% | 51% | -34.6% (active) | 70.2% | 80.8% | 88.8%
20 | COc1cc(C2C(C#N)=C(N)OC3=C2C(=O)c2ccccc2C3=O)cc(OC)c1O (stereo not given) | 17.1% | 33.7% | 65.5% | 81.9% | 62.1% | 1.44% (active) | 6.8% (active) | 66.5% | 88.4%
21 | O=c1c2cc(F)ccc2sc2c(Nc3ccncc3)nc3ccccc3c12 | -31.4% (active) | -18% (active) | -2.06% (active) | -67.5% (active) | 70.7% | 36.5% | – | -9.24% (active) | -3.72% (active)
22 | c1ccc2c(c1)oc1cc3sccc3nc12 | 99.4% | 101% | 109% | 102% | 95.8% | 107% | 101% | 102% | 101%
23 | Nc1n[nH]c2ccc([C@@H]3Nc4ccc5[nH]ncc5c4[C@H]4[C@H]5CCC(C5)[C@H]43)cc12 | 17.4% | 24.3% | 34.9% | 47.6% | 24.2% | -10.1% (active) | 5.8% (active) | 5.44% (active) | 73.6%
24 | COc1ccc(/C=C2/SC(=O)N(CC(=O)N3CCN(c4cc5c(cc4F)c(=O)c(C(=O)O)cn5C4CC4)CC3)C2=O)cc1 | 119% | 93.9% | 103% | 107% | 96% | 115% | 99.9% | 99.4% | 104%
25 | COc1cc(/C=C2\CN(C)C/C(=C\c3cc(CN4CCCC4)c(O)c(OC)c3)C2=O)cc(CN2CCCC2)c1O | 81% | 65.5% | 94.5% | 65.8% | 82% | 50% | 87.8% | 100% | 79.7%
26 | O=C(CSc1nc2ccccc2c(=O)n1-c1ccccc1)Nc1ccc(C(=O)/C=C/c2ccc(Cl)cc2)cc1 | 91.5% | 103% | 98.4% | 105% | 97.3% | 104% | 106% | 106% | 107%
27 | O=C(/C=C/c1ccc(Cl)cc1)c1ccc(Nc2nc(NCCO)nc(Nc3ccc(Cl)cc3)n2)cc1 | -3.49% (active) | 70.8% | 94.3% | 52.8% | 80.1% | 63.2% | 77.2% | 84.6% | 36.1%
28 | Oc1ccc(-c2nc(-c3ccc4oc5ccc(-c6[nH]c(-c7ccc(O)cc7)nc6-c6ccccc6)cc5c4c3)c(-c3ccccc3)[nH]2)cc1 | 19.8% | 72.8% | 74.3% | 52.9% | 34.1% | 43.6% | 66.8% | 72.3% | 46.8%
29 | CCN1C(=O)N(CC)C2C1NN=c1s/c(=C3\C(=O)N(CC(C)(C)C)c4ccccc43)c(=O)n12 (stereo not given) | 36.7% | 32.7% | 51.1% | 27.6% | 24.1% | -18.4% (active) | 18.9% | 11.3% | 58.1%
